The results in this text go back to PubChem BioAssay AID2069 (Sanford-Burnham Center for Chemical Genomics, 2009).

Structures are written as SMILES. The campaign covered roughly 1,200 compounds. About 210 (18%) were called active. Not all results are given here. Values without a mark were called inactive. Rule as the data show it: active = inhibition above about 30%; inactive = the rest.

The assay is described as follows: fluorescence readout artefact check – biochemical, HTRF, uHTS, artefact control for SUMOylation inhibitor project, confirmation (AID 2069). Conditions: HTRF interference counterscreen, at 35 µM, stronger effect = higher value.
For the molecule `O=C(Cc1cccc2ccccc12)NN1C(=O)/C(=C\c2cccnc2)SC1=S`, the inhibition – broadly, the change of the read-out against control, counted positive when it falls – is -7.8%.

As to `CCCCn1c(NC(=O)c2ccc(Br)o2)c(S(=O)(=O)c2ccccc2)c2nc3ccccc3nc21`, the inhibition was 1.65%.

On to `COc1cccc(/C=C2/SC(=S)N(CC(=O)NNC(=O)c3ccccc3O)C2=O)c1`, for which the inhibition is -13%.

Take `COc1ccc(-c2nc(SCC(=O)Nc3cc(C)on3)n[nH]2)cc1`: the inhibition was 22.4%.

As to `S=c1[nH]nc(-c2cc(-c3ccccc3)n[nH]2)n1/N=C/c1cccc(Cl)c1`, the inhibition is -8.55%.

As to `O=S(=O)(c1ccc2nc(-c3ccco3)c(-c3ccco3)nc2c1)N1CCOCC1`, the inhibition is 30.4% (active).

With `O=C(N=Nc1c(O)[nH]c2ccc([N+](=O)[O-])cc12)c1ccccc1Cl`, the inhibition was 7.65%.

Take `Fc1cccc(Cl)c1C1Nc2cccc3cccc(c23)N1`: the inhibition was -14.8%.

As to `O=C1C=C(Nc2ccccc2)c2ccccc2C1=O`, the inhibition is -24.5%.

Turning to `O=c1c2cc(N3CCOCC3)ccc2[nH]c(=S)n1CC1CCCO1` (stereo unspecified), the inhibition is 55.1% (active).

Consider `CCOC(=O)N1CCC(c2cc(=O)n(-c3ccccc3)[nH]2)CC1`, for which the inhibition was 2.2%.

On to `O=C1Nc2ccc(C(F)(F)F)cc2N2CCCC12` (stereo unspecified), for which the inhibition was 5.75%.

On to `CC(=O)C1=C(O)C=C(c2ccco2)CC1c1ccco1` (stereo unspecified), for which the inhibition is -2.85%.

Turning to `Oc1ccc2ccccc2c1C=NCc1cn2ccsc2n1`, the inhibition is 0.1%.

`Cc1ccc(N=C2NC(=O)/C(=C\c3ccco3)S2)cc1`: the inhibition was -0.45%.

Take `O=C(Cc1ccccc1Cl)NC1(O)C(=O)c2ccccc2C1=O`: the inhibition was -30.6%.

For the molecule `Cc1cccc(C)c1OCC(=O)N=Nc1c(O)[nH]c2ccc(Br)cc12`, the inhibition is -1.15%.

As to `N#Cc1c(-c2cccs2)nc(SCc2ccc(Cl)cc2)[nH]c1=O`, the inhibition was 21.6%.

On to `Cc1cccn2c(=O)c3cc(C(=O)NC4CCCCCC4)sc3nc12`, for which the inhibition is 31.1% (active).

`O=C(Nc1cccc2nsnc12)c1ccc(-c2ccc(Br)cc2)o1`: the inhibition is 22.6%.

In the case of `Cc1cc(/C=C2\SC(=S)NC2=O)c(C)[nH]1`, the inhibition was 3.5%.

On to `COc1ccc(-c2nc3ccncc3[nH]2)cc1OC`, for which the inhibition was 46.5% (active).

`CC1CCCN(C2=C(NS(=O)(=O)c3ccc(Br)cc3)C(=O)c3ccccc3C2=O)C1` (stereo unspecified): the inhibition is -7.35%.

Regarding `COc1cc(NS(=O)(=O)c2ccc(NC(=S)NC(=O)/C=C/c3ccco3)cc2)ncn1`, the inhibition is 25.8%.

With `O=C1Nc2ccc([N+](=O)[O-])cc2C1=Nc1cccc(CO)c1`, the inhibition is 3.75%.

Turning to `Cc1oc2c(c(C)cc3oc(=O)c(CC(=O)N[C@@H](C)C(=O)O)c(C)c32)c1C`, the inhibition is 53.8% (active).

On to `COc1ccccc1NC(=O)c1sc2ncn(CC(=O)Nc3ccccc3)c(=O)c2c1C`, for which the inhibition was 4.35%.

Turning to `O=c1[nH]c(=S)[nH]c(O)c1N=Nc1ccc(-c2ccccc2)cc1[N+](=O)[O-]`, the inhibition was 16.1%.

For `Cc1cc2oc(C(=O)Nc3ccc(S(=O)(=O)Nc4nccs4)cc3)cc(=O)c2cc1Cl`, the inhibition is -9.2%.

Regarding `O=[N+]([O-])c1c(NCCO)cc(N2CCC3(CC2)OCCO3)c2nonc12`, the inhibition is -10.3%.

As to `O=[N+]([O-])c1ccc(C=Nc2cccc3ccccc23)s1`, the inhibition is 5.6%.

As to `Cc1cccc(NC(=O)CC2Nc3cccc4cccc(c34)NC2=O)c1` (stereo unspecified), the inhibition is -17.8%.

As to `Cc1cccc(NC(=S)Nc2cccc3ccccc23)c1`, the inhibition is -3.85%.

On to `CCOC(=O)Cn1c(=NC(=O)c2sc3ccccc3c2Cl)sc2cc(S(N)(=O)=O)ccc21`, for which the inhibition is 8.1%.

Turning to `O=C(O)CCCN1C(=O)/C(=C/c2cn(-c3ccccc3)nc2-c2cccs2)SC1=S`, the inhibition is 4.55%.

With `O=[N+]([O-])c1ccc(C=Nc2ccc(Cl)c([N+](=O)[O-])c2)s1`, the inhibition was 6.5%.

Take `COc1cc2c(C#N)c(N3CCCCC3)nc(N)c2c(N)n1`: the inhibition was 25.2%.

Consider `O=C(Nc1nnc(-c2ccccc2SCc2ccccc2)s1)Nc1ccccc1F`, for which the inhibition is 6.45%.

Turning to `COc1ccc(OC)c(/C=N/NC(=O)CCc2ccc(O)c(O)c2)c1`, the inhibition was 17.9%.

On to `COc1cc(Br)c(C(=O)c2nccc3cc(OC)c(OC)cc23)cc1OC`, for which the inhibition is 3.15%.

Consider `CN(C)c1cccc2c(S(=O)(=O)N3CCCC3)cccc12`, for which the inhibition is 36.4% (active).

On to `S=c1[nH]nc(-c2cc(-c3ccco3)[nH]n2)n1-c1ccccc1Cl`, for which the inhibition was 0.75%.

For `Nc1nc(-c2ccco2)c(-c2ccco2)s1`, the inhibition was -13.2%.

Take `S=C(Nc1ccc2nsnc2c1)N1CCCCC1`: the inhibition is 16.2%.

Regarding `Cc1ccc(C2C(C#N)=C(N)N(c3cccnc3)C3=C2C(=O)CCC3)s1` (stereo unspecified), the inhibition is 10.7%.

With `O=C(CNc1cccc2ccccc12)c1ccc([N+](=O)[O-])cc1`, the inhibition is -2.7%.

With `CCCCCCCC(=O)Nc1ccc(C(=O)N/N=C/c2cccc([N+](=O)[O-])c2)cc1`, the inhibition is -8.25%.

Consider `COc1ccc(Br)cc1C1CC(=O)N2CN(Cc3ccccc3)CSC2=C1C#N` (stereo unspecified), for which the inhibition was -9.75%.

Take `O=c1c(=Nc2ccccc2O)c(=O)c2ccccc12`: the inhibition is -6.7%.

`COc1cc([N+](=O)[O-])cc(/C=N/NC(=O)CC#N)c1O`: the inhibition is 21.6%.

In the case of `O=[N+]([O-])c1cccc(C=Nc2cccc3ccccc23)c1O`, the inhibition was 29.6%.

With `O=C(NC1(O)C(=O)c2ccccc2C1=O)c1c(Cl)cccc1Cl`, the inhibition was 50.4% (active).

Consider `CN(CCO)c1nc(N)c2c(N)nc3c(c2c1C#N)CC(=O)N3C1CCCC1`, for which the inhibition was 43.9% (active).

As for `O=C(Cn1c2ccccc2c(=O)c2ccccc21)N/N=C/c1cc([N+](=O)[O-])ccc1N1CCCCCC1`, the inhibition was 10.9%.

On to `CCN(CC)C(=O)C1CCCN(C(=O)Nc2ccc3nsnc3c2)C1` (stereo unspecified), for which the inhibition was 17.5%.

Consider `CC(=O)NC1C(=O)N(CCN2CCOCC2)c2ccc(F)cc21` (stereo unspecified), for which the inhibition was 28.6%.

With `CC(=O)Nc1ccc(NC2=C/C(=N/S(=O)(=O)c3cccs3)c3ccccc3C2=O)cc1`, the inhibition was -7.75%.

Turning to `Nc1c(C(=O)NCc2ccco2)c2nc3ccccc3nc2n1CCc1ccccc1F`, the inhibition was 15.7%.

Consider `CC1=NOC(=O)/C1=C\c1ccc(-c2cc(Cl)ccc2Cl)o1`, for which the inhibition was 11%.

As to `Cc1cc2c(NC(=O)Nc3ccc(C(C)(C)C)cc3)cccc2nn1`, the inhibition was 18.8%.

Regarding `O=C(c1csc(Nc2cccc3ccccc23)n1)N1CCCC1`, the inhibition is 23.1%.

Regarding `Nc1ccc2oc(-c3cccs3)nc2c1`, the inhibition is 37.1% (active).

In the case of `O=C(Nc1ccccc1-c1nc2ccccc2s1)c1cccnc1Cl`, the inhibition was 64% (active).

On to `Nc1nnc(-c2cc3c(ccc4ccccc43)oc2=O)s1`, for which the inhibition was 30.1% (active).

Take `CC(=O)Nc1ccc(S(=O)(=O)Nc2cccn(Cc3ccc(C)cc3)c2=O)cc1`: the inhibition was 1.85%.

With `CC(=O)OCCNc1cc(SCc2ccco2)c2nonc2c1[N+](=O)[O-]`, the inhibition was -1.55%.

Take `C=CCn1c(NC(=O)c2ccc(Br)o2)c(S(=O)(=O)c2ccccc2)c2nc3ccccc3nc21`: the inhibition was 8.1%.

For `COC(=O)c1cccc(-c2ccc(C(c3c(C)[nH][nH]c3=O)c3c(C)[nH][nH]c3=O)o2)c1`, the inhibition was -4.3%.

As for `CCn1c(NC(=O)c2ccccc2)nc2ccccc21`, the inhibition is 1.3%.

As to `Cc1ccc(-c2nc3cc(N)ccc3o2)cc1`, the inhibition was 55.7% (active).

For the molecule `NNc1nc2c(Cl)ccc(Cl)c2s1`, the inhibition is -0.55%.

As for `C=CCOc1c(Br)cc(/C=C2\SC(=Nc3ccccc3)NC2=O)cc1OC`, the inhibition was 9.1%.

In the case of `O=c1c2ccccc2nc(COc2ccccc2)n1/N=C/c1cc([N+](=O)[O-])ccc1O`, the inhibition was -7.1%.

Take `O=C1CC(c2ccco2)CC(O)=C1C=Nc1cc(Cl)ccc1Cl` (stereo unspecified): the inhibition was 1.35%.

As to `CCOc1ccccc1Oc1c(C)oc2c(CN3CCN(C)CC3)c(O)ccc2c1=O`, the inhibition is 40.3% (active).

As for `CCCCn1c(NC(=O)c2ccccc2Cl)c(C#N)c2nc3ccccc3nc21`, the inhibition is 20.8%.

On to `NC(=O)C1CCN(C2=C(NS(=O)(=O)c3ccc(Cl)cc3)C(=O)c3ccccc3C2=O)CC1`, for which the inhibition was -20.8%.

For `CC(=O)Nc1ccc(NC(=O)Cn2c(-c3ccc(F)cc3)cnc2SCC(=O)Nc2c(C)cccc2C)cc1`, the inhibition was -6.5%.

Turning to `O=c1nc2s/c(=C\c3ccco3)c(=O)n2nc1Cc1ccc(F)cc1`, the inhibition was -3.1%.

For `O=C(O)c1cccc(Cn2c(Cl)c(/C=N/NC(=O)c3cc4ccccc4cc3O)sc2=O)c1`, the inhibition is -2%.

Consider `Cc1cc(C)cc(Oc2coc3c(CN(C)C)c(O)ccc3c2=O)c1`, for which the inhibition is 48.2% (active).

Consider `COCCn1c(N)c(C(=O)NCc2cccs2)c2nc3ccccc3nc21`, for which the inhibition is 28.6%.

Turning to `CN(C)c1cc(N/N=C\c2ccccc2)nc(N(C)C)n1`, the inhibition was 22.4%.

For `COc1ccc2c(c1)c(=O)oc1c(C)c(OCc3ccc(C(=O)O)cc3)ccc12`, the inhibition is 31.4% (active).

Take `COc1ccc(CCNC(=O)c2ccc3nc(-c4ccco4)c(-c4ccco4)nc3c2)cc1OC`: the inhibition was 13.3%.

On to `CCCCCCC#Cc1cncc(C(=O)NNC(=O)Nc2cc(Cl)cc(Cl)c2)c1`, for which the inhibition is -17%.

On to `Nc1c(N2CCOCC2)cc(Cl)c2nonc12`, for which the inhibition was 3%.

Turning to `Cn1c(=O)cc(C(=O)N/N=C/c2ccc(Cl)cc2)[nH]c1=O`, the inhibition is -5.8%.

As to `Fc1ccc(-c2ccnc3nc(N4CCOCC4)nn23)cc1`, the inhibition was 32.5% (active).

With `O=Cc1cn(-c2ccccc2)nc1-c1cc2cc(O)ccc2oc1=O`, the inhibition is 11.8%.

Take `CCc1ccc(NC(=O)NNC(=O)c2cc3ccccc3cc2O)cc1`: the inhibition was 8.2%.
